Measurements as given in PubChem BioAssay (NCI).
Compounds without any hit were thinned out: in the full panel of roughly 83,000, 20% have a hit.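 Activity criterion: percent growth below 10, measured after cells in 96-well plates were exposed to a single compound concentration for 48 hours.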 Values without a mark were called inactive. Activity calls are given as the source filed them.

system: PC-3 prostate; experiment: NCI-60 one-dose screen, 48 h (100 = growth as untreated, 0 = no growth, -100 = all killed); conditions: 10 µM unless noted
Procedure: Growth inhibition of the PC-3 human tumor cell line is measured as a screen for anti-cancer activity. Cells are grown in 96 well plates and exposed to the test compound for 48 hours. Compounds are tested at a single concentration, which is 10^-5 M for most compounds. The reported endpoint is percent growth (GI% or GIPRCNT), where numbers from 0 - 100% represent growth inhibition, and numbers from -100% - 0 represent cell death. For example, a value of 40 represents 60% growth inhibition. A value of 0 means no net growth occurred over the course of the experiment. A value of -40 indicates 40% of cells at the beginning of the experiment died by the end of the experiment. A value of -100 means all cells are dead at the end of the experiment.
NCI-60 Human Tumor Cell Lines Screen was performed using the standard one-dose NCI protocol, which is described in more detail at https://dtp.cancer.gov/discovery_development/nci-60/default.htm.
Compounds with GIPRCNT values below 10 were considered active. Activity score was based on GIPRCNT using the following formula: […]
Score is 0 for GIPRCNT values of 100 or above, 50 for GIPRCNT values of 0, and 100 for GIPRCNT values of -100.

First: Cc1ccc(NC(=O)N[C@@H](Cc2cc(F)cc(F)c2)C(=O)N[C@@H]2C(=O)N3CCC[C@H]3C(=O)N3CCOC[C@H]3C(=O)N[C@@H](C)C(=O)N3C[C@H](C)C[C@H]3C(=O)O[C@H]2C)cc1
Second: CC(C)[C@H]1COC(=O)N1[C@@H]1C(=O)N([C@@H](CCC(=O)N2CCN(C3CCCC3)CC2)C(=O)N[C@@H]2CCCc3ccccc32)[C@@H]1/C=C/c1cccc(Cl)c1
The growth of the first is lower: 19.1% for the first, 25.7% for the second.

First: COc1ncnc2c(-c3ccccc3)cn(COCc3ccccc3)c12
Second: c1ccc(-c2nnc(-c3c[nH]c4ncccc34)s2)cc1
The growth of the first is lower: 25.2% for the first, 81.6% for the second.

Compared with Nc1nc(Cl)c2ncn(Cc3cc4c(cc3I)OCO4)c2n1, Cn1ncc2c(Nc3ccc(O)cc3)nc(Cl)nc21 is higher in growth: 39.1% for the first, 119% for the second.

Compared with Cc1cc(SC#N)ncn1, CCOC(=O)c1c[nH]c2cc(OCC3CC3)c(OCC3CC3)cc2c1=O is lower in growth: 107% for the first, 95.1% for the second.

Going from COc1cc2c(c(Br)c1N)-c1cc(Br)c(N)cc1C2=O to COc1cc(C)cc2oc3oc(=O)c(C(=O)c4cc5cc(Br)ccc5o4)cc3c(=O)c12, the growth rises from 93.2% to 102%.

Compared with COc1cc(NN=C(c2ccc(O)cc2)c2ccc(O)cc2)c([N+](=O)[O-])cc1[N+](=O)[O-], Cc1cc(NN=C(c2ccc(O)cc2)c2ccc(O)cc2)c([N+](=O)[O-])cc1[N+](=O)[O-] is lower in growth: 73.1% for the first, 38.4% for the second.

Going from COC(=O)[C@H](CC(C)C)NC(=O)NC(=O)NC(=O)CI to CC(=O)O.CC(=O)O.O.[Fe], the growth rises from 78.3% to 93.4%.

First: O=C(O)c1cn(C2CC2)c2cc(N3CCN(Cc4cc(Cl)ccc4O)CC3)c(F)cc2c1=O
Second: COc1cc2c(O)n(CCCN3CCOCC3)c3c4cnc5cccc(c(=O)c3c2cc1OC)c54
The growth of the first is higher: 54.7% for the first, 30.6% for the second.

Compared with COc1cc(NCc2ccccc2O)c2ncccc2c1, COc1cc(Cl)cc(-c2nn(C(=O)NS(=O)(=O)c3ccccc3)cc2-c2ccncc2)c1 is higher in growth: 83.6% for the first, 91.4% for the second.

Compared with O=c1c2c3c(sc2n2cnnc2n1Cc1ccccc1)CCCC3, Cn1cc(-c2noc(C(=O)c3cn(C)c4ncccc34)n2)c2ccccc21 is lower in growth: 99.7% for the first, 87% for the second.

First: Nc1nc(N)c2c(n1)NC(c1ccc(F)cc1)C1CCc3ccccc3C1=N2 (stereo not given)
Second: NC1=NC(=O)NC1(c1ccccc1)c1ccccc1
The growth of the first is lower: 45% for the first, 94.3% for the second.

Going from O=S(=O)(c1ccc(N/N=C\c2ccccc2Cl)cc1)c1ccc(N/N=C/c2ccccc2Cl)cc1 to Nc1cc(N)c(N=Nc2ccc(S(=O)(=O)O)cc2)cc1N=Nc1ccc(-c2ccc(N=Nc3ccc(O)c(C(=O)O)c3)cc2)cc1, the growth rises from 54.7% to 98.2%.

Going from Nc1cc(NN=C(c2ccc(O)cc2)c2ccc(O)cc2)c([N+](=O)[O-])cc1[N+](=O)[O-] to O=[N+]([O-])c1cccc(N=NNc2cccc([N+](=O)[O-])c2)c1, the growth rises from 64.2% to 86.4%.

First: CCCOc1ccc(-c2nc(-c3ccc(N)cc3)cs2)cc1
Second: COc1ccc(-c2cc(-c3ccc(Cl)cc3)nc(NCCCCNc3ccnc4cc(Cl)ccc34)n2)cc1
The growth of the first is higher: 94.6% for the first, 54.8% for the second.

First: C#C[C@]1(O)CC[C@H]2[C@@H]3CC=C4c5nc(Nc6ccccc6[N+](=O)[O-])sc5CC[C@]4(C)[C@H]3CC[C@@]21C
Second: CCN(CC)CCSC(=O)C(O)(c1ccccc1)C1CCCC1 (stereo not given)
The growth of the first is lower: 41.8% for the first, 96.9% for the second.

Going from C[C@@H](NC(=O)[C@@H](CC(=O)N1CCC(N2CCCCC2)CC1)N1C(=O)[C@@H](N2C(=O)OC[C@@H]2c2ccccc2)[C@H]1/C=C/c1cccc(Cl)c1)c1ccccc1 to CCN(CC)CCCNCc1cc(-c2ccccc2)nc2ccccc12, the growth rises from 56.1% to 75%.

Compared with Cn1cc(-c2nnc(-c3cn(C)c4ncccc34)o2)c2ccccc21, Cc1nc(Cl)cc(N(c2cc(Cl)nc(C)n2)c2ncc(C(=O)Nc3c(C)cccc3Cl)s2)n1 is lower in growth: 39.8% for the first, 32.4% for the second.

Compared with O=C(NCCCNC(=O)OCc1ccc2cccc(O)c2n1)OCc1ccc2cccc(O)c2n1, COC(=O)c1cc2c(=O)[nH]cc3c2c(n1)CCC3 is higher in growth: 56.6% for the first, 93.6% for the second.

For C=C(C)[C@@H]1CC[C@]2(C(=O)OC)CC[C@]3(C)[C@H](CC[C@@H]4[C@@]5(C)CC/C(=N\OCCC(=NCCC#N)NOCCC#N)C(C)(C)[C@@H]5CC[C@]43C)[C@@H]12, the growth was 4.49% [100 µM] (active).
In the case of C=C(C)[C@@H]1CC[C@]2(C(N)=O)CC[C@]3(C)[C@H](CC[C@@H]4[C@@]5(C)CC[C@H](O)C(C)(C)[C@@H]5CC[C@]43C)[C@@H]12, the growth is reported as -24.5% [100 µM] (active).
In the case of CC1(C)C(=O)/C(=C\c2ccco2)C[C@]2(C)[C@H]3CC=C4[C@@H]5C[C@](C)(C(=O)O)CC[C@]5(C)CC[C@@]4(C)[C@]3(C)CC[C@@H]12, the growth is reported as -32.2% [100 µM] (active).

C=C(C)[C@@H]1CC[C@]2(C(N)=O)CC[C@]3(C)[C@H](CC[C@@H]4[C@@]5(C)C/C(=C/c6cccnc6)[C@H](O)C(C)(C)[C@@H]5CC[C@]43C)[C@@H]12 gave a growth of 21.1% [100 µM].
